# Source: PubChem BioAssay
# ADAM10 inh – human ADAM10 inhibitors, primary screen, biochemical, QFRET, HTS; 0.62% of 370,000 active; inhibition, % at 7 µM; recombinant ADAM10, EDANS/DABCYL FRET peptide cleavage, 3 h; AID 720582, 2013;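 active = inhibition above a per-campaign cutoff equal to the mean of compounds falling between control-based bounds plus 3 SD, cut at about 20% in these data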
# NPR2 activator – human GC-B receptor activators, primary screen, HEK293 GC-B cells, cGMP TR-FRET, EC30 CNP; Atrial natriuretic peptide receptor 2 (Homo sapiens), P20594; 0% at EC30 CNP, 100% saturating CNP; activation, % at 10 µM; 0.11% of 370,000 active;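 active = activation at 10 µM reaching about 35% in either raw or pattern-adjusted values, limit read from the data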
# FAS-TE inh – FAS thioesterase domain inhibitors, primary screen, biochemical, fluorescence intensity, uHTS. Fatty acid synthase (Homo sapiens), P49327. inhibition, % at 15 µM. 0.67% of 360,000 active. recombinant FAS-TE, OMFH fluorogenic substrate, fluorescence endpoint. AID 602261, 2012;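 active = compounds whose normalised, plate-corrected inhibition of enzyme fluorescence in the single-dose primary screen is 50% or more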
# NPR1 activator – GC-A stimulated cGMP production enhancers – HEK293 GC-A cells, cGMP TR-FRET, EC30 ANP, primary screen. AID 1671463, 2021. 0% at EC30 ANP, 100% saturating ANP. 0.14% of 370,000 active. activation, % at 10 µM; in the data active = activation above about 40%
# Target sequence (P16066 whole entry, looked up): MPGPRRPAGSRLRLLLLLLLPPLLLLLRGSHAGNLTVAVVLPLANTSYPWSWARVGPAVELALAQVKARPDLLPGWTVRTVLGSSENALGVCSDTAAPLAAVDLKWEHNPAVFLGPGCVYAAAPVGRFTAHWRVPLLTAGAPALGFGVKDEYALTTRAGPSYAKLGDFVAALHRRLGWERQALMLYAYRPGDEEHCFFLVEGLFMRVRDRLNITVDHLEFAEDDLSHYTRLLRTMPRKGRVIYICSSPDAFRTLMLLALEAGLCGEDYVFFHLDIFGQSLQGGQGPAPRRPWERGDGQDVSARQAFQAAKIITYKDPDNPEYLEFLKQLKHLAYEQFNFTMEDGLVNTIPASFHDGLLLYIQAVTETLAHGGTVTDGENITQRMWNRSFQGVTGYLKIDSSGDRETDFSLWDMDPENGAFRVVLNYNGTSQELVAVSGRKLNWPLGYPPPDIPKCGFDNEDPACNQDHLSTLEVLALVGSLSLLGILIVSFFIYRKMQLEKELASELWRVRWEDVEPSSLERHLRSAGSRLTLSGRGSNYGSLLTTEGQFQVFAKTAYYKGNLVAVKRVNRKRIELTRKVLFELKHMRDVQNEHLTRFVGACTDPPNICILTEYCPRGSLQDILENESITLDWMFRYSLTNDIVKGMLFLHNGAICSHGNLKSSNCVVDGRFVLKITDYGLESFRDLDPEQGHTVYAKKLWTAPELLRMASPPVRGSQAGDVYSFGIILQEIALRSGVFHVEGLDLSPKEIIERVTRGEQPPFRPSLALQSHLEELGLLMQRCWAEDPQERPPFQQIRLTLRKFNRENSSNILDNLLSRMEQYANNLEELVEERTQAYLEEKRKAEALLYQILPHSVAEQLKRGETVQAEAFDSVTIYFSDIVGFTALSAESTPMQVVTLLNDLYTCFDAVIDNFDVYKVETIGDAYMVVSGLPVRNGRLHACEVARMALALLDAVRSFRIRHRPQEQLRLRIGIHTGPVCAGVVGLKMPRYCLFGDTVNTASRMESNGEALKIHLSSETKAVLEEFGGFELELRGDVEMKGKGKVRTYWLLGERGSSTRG
# ADAM17 inh – ADAM17 inhibitors, primary screen, biochemical, QFRET. Disintegrin and metalloproteinase domain-containing protein 17 (Homo sapiens), P78536. recombinant ADAM17, EDANS/DABCYL FRET peptide cleavage. inhibition, % at 6.95 µM. 0.83% of 370,000 active;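 active = inhibition above the mean of compounds lying between control limits plus 3 SD, set per campaign, cut at about 8.5% in these data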
# ADAM10 ctr – ADAM10 inhibitors, counter-screen for ADAM17 exosite inhibitor project, biochemical, FRET, human ADAM10 | shares compounds with ADAM17 inh | recombinant ADAM10, EDANS/DABCYL FRET peptide cleavage, 3 h | inhibition, % at 6.95 µM | 47% of 2,900 active;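 active = mean inhibition over the triplicate runs exceeds the activity threshold set in the earlier primary screen, cut at about 20% in these data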
# ADAM17 confirm – ADAM17 inhibitors, hit retest, confirmation, biochemical, QFRET peptide cleavage. shares compounds with ADAM17 inh. recombinant ADAM17, EDANS/DABCYL QFRET peptide cleavage. inhibition, % at 6.95 µM. 65% of 2,900 active;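 active = mean inhibition across replicates above the hit cutoff set in the primary screen, cut at about 8.5% in these data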
# Hits are given with their value; – = inactive; · = not tested or not shown; ! = not confirmed by another sample. Shown are actives, neighbours in structure and some others; about 2% of the full set was active somewhere.
SMILES,ADAM10 inh,NPR2 activator,FAS-TE inh,NPR1 activator,ADAM17 inh,ADAM10 ctr,ADAM17 confirm
O=[N+]([O-])c1cc(C(F)(F)F)ccc1Oc1cccnc1[N+](=O)[O-],–,–,–,–,–,·,·
C#CCN(C[C@@H]1[C@@H](OC(=O)NC2CCCC2)[C@@H](OC(=O)NC2CCCC2)Cn2c(=O)ccc(=O)n21)S(=O)(=O)c1ccc(C)cc1,–,–,–,–,–,·,·
Nc1c(C(=O)Nc2ccccc2)sc2nc(N3CCOCC3)c3c(c12)CCCC3,–,–,–,–,–,·,·
Cc1ccc(C2=NS(=O)(=O)N(C)C(C(=O)Nc3ccc4c(c3)OCO4)=C2)cc1,–,–,–,–,12.8,–,13.7
COc1cccc(C(O)c2nc(-c3ccccc3OC)cs2)c1 (centres undefined),–,–,–,–,–,·,·
Cc1cc(CSc2ccc(Cl)cc2)ccc1N,–,–,–,–,9.7,20.6,–
CC(C)C1Nc2c(O)cc(Cl)c([N+](=O)[O-])c2C2C=CCC21 (centres undefined),–,–,–,–,15,21,14
Cc1ccc(CN2C(=O)[C@H]3Cc4c([nH]c5ccccc45)C(C)(C)N3C2=O)cc1,–,–,–,–,12,–,12
COCCCN1C(=O)[C@H](CC(=O)NCC23CC4CC(CC(C4)C2)C3)[C@]2(C(=O)OC)CCCCC=C12,–,–,·,–,–,·,·
O=C(Nc1ccc(F)cc1)c1ccccc1Oc1ccc(C(F)(F)F)cc1[N+](=O)[O-],–,–,–,–,11,23,12
COc1ccc(C2CC(c3ccccc3)=NN2C(=O)CN2N=NC3C(=O)N(c4cccc(F)c4)C(=O)C32)cc1 (centres undefined),–,–,–,–,14,–,–
COC(=O)c1ccc(COc2ccccc2/C=N/NC(=O)c2cccnc2)cc1,–,–,–,–,8.7,–,–
CN(c1ccc(OCC(=O)OCC(=O)c2c(N)n(C)c(=O)n(C)c2=O)cc1)S(=O)(=O)c1ccc2ccccc2c1,–,–,–,–,9.3,23,10
Cc1cccnc1NC(=O)c1ccc(Br)o1,–,–,–,–,8.6,–,–
O=C(CCNC(=O)c1ccc([N+](=O)[O-])cc1)Nc1ccc(F)cc1,–,–,–,–,–,·,·
Cc1ccc(C)c(NC(=O)C2CCCN(S(=O)(=O)c3cccnc3)C2)c1 (centres undefined),–,–,–,–,–,·,·
CCCCN1C(=O)/C(=C/C=C2\SCCN2C)SC1=S,–,–,–,–,12.0,24.5,15.7
Cc1cc2cc(CN(CCCO)S(=O)(=O)c3cccc4nsnc34)c(=O)[nH]c2cc1C,–,–,–,–,10,–,–
O=C(NCCC1=CCCCC1)c1ccc([N+](=O)[O-])cc1,–,–,–,–,–,·,·
CN(Cc1ccccc1)C(=O)CN1C(=O)NC2(CCCCCCC2)C1=O,–,–,–,–,8.8,–,–
O=C(OCCC1Oc2cccnc2NC1=O)c1ccc([N+](=O)[O-])cc1 (centres undefined),–,–,·,–,9.1,–,–
CC(C)Nc1nc(NC(C)C)nc(N(C#N)CCOc2ccc(Cl)cc2Cl)n1,–,–,–,–,9.3,–,12.9
Cc1cc(N/N=C/c2ccccc2Cl)nc(NCc2ccccc2)n1,–,–,–,–,11,–,–
O=C(CC1SC(=Nc2cccc3ccccc23)N(Cc2ccccn2)C1=O)Nc1ccccc1Br (centres undefined),–,–,–,–,–,·,·
Cc1ccc(CNC(=O)C(=O)NCC2OCCN2S(=O)(=O)c2ccc(C)cc2)cc1 (centres undefined),–,–,–,–,11,–,–
SMILES,ADAM10 inh,NPR2 activator,FAS-TE inh,NPR1 activator,ADAM17 inh,ADAM10 ctr,ADAM17 confirm
COC(=O)CN=C1OC(=O)N2C(=O)C3=C4[C@@H](C[C@H]5C(=O)N(c6ccccc6)C(=O)[C@H]5[C@H]4[C@@]12Cc1ccccc1)[C@H]1C(=O)N(c2ccccc2)C(=O)[C@H]1[C@H]3C,–,–,–,–,9.8,–,–
COc1cc(NC(=O)c2cc(C)on2)cc(C(=O)Nc2cccc(C(F)(F)F)c2)c1,–,–,–,–,12!,34,16
CCOc1ccc2ncc(S(=O)(=O)c3ccccc3)c(N3CCC4(CC3)OCCO4)c2c1,–,–,·,–,–,·,·
COc1ccc(S(=O)(=O)N2CCCOC2CNC(=O)C(=O)NCCO)cc1 (centres undefined),–,–,–,–,10.0,–,9.4
COc1ccc(S(=O)(=O)Nc2cccc3c2O[C@H](CN(C)Cc2ccc(Cl)c(Cl)c2)[C@@H](C)CN([C@H](C)CO)C3=O)cc1,–,–,–,–,–,·,·
C#CCNC(=O)C[C@H]1C(=O)N(CCCOC)C2=CCCC[C@@]21C(=O)OCC,–,–,·,–,–,·,·
COc1cccc(C(=O)N[C@@H](CC(C)C)C(=O)N2CCC[C@H]2C(=O)NCc2ccccc2)c1,–,–,·,–,–,·,·
CCn1c(COc2ccc(C)cc2)nnc1SCC(=O)Nc1ccc(Oc2ccccc2)cc1,–,–,·,–,–,·,·
FC(F)(F)c1cccc(N2CCN(C(=S)NC3CCCC3)CC2)c1,–,–,–,–,–,·,·
Cc1cc(N2CCN(C(=O)Oc3ccc(-c4ccccc4)cn3)CC2)c2ccccc2n1,–,–,·,–,10.3,–,14.8
COc1ccc(CCNc2oc(COc3ccccc3)nc2C#N)cc1,–,–,–,–,–,·,·
CCCOc1ccc(NC(=O)Cc2ccc(S(=O)(=O)N3CCOCC3)s2)cc1OCCC,–,–,–,–,–,·,·
CCN(C(=O)[C@@H]1CC(=O)O[C@@H]1c1ccccc1)c1ccccc1,–,–,·,–,–,·,·
CCOC(=O)c1sc(NC(=O)c2ccc(S(=O)(=O)N3CCCCCC3)cc2)nc1-c1ccccc1,–,–,–,–,–,·,·
Fc1ccccc1Cn1nnc2c(-n3ccnc3)ncnc21,–,–,–,–,8.7,–,–
Cc1cc(C)n(Cc2ccc(C(=O)NCc3ccco3)o2)n1,–,–,–,–,9.4,–,–
C=CCN1C(=O)[C@@H](CC(=O)N2CCC(c3ccccc3)CC2)[C@]2(C(=O)OCC)CCCCC/C=C/12,–,–,·,–,–,·,·
COc1ccccc1OCC(=O)Nc1nc(-c2ccc(S(=O)(=O)N3CCOCC3)cc2)cs1,–,–,–,–,–,·,·
